Experimental findings from PubChem BioAssay (NCATS) are described below.

Assay [1] can be described thus: NS1 protein of Zika virus - qHTS assay to identify small molecule inhibitors in human HEK 293 cells (AID 1347053). Note: nearly all actives have a fitted effect of over 55% in size. Note: potency is the fitted concentration of half-maximal effect. The essentials:
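HEK 293; 20 h pre-culture, 37 C/5% CO2; cpd 1 h pre-infection; ZIKV MR766, MOI = 0.5, 24 h, 37 C; TR-FRET NS1 readout (two anti-NS1 Abs); norm. to no-virus vs infected.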
Background: Quantitative high-throughput screening tests each substance at several concentrations.

Assay [2] can be described thus: qHTS of pediatric cancer cell lines to identify multiple opportunities for drug repurposing: Primary screen for TC32 cells (AID 1347089). Note: nearly all actives have a fitted effect of over 60% in size. Note: potency is the fitted concentration of half-maximal effect. A digest of the protocol:
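Luminescent CellTiter-Glo read-out of metabolically active TC32 cells after 48 h compound exposure. Primary: MIPE 11-point, 0.78 nM–46 µM; NPC 8-point, 0.59 nM–46 µM. Confirmatory: 11-point dilutions.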

A short description of assay [3]: qHTS of pediatric cancer cell lines to identify multiple opportunities for drug repurposing: Primary screen for DAOY cells (AID 1347090). Note: nearly all actives have a fitted effect of over 55% in size. Note: potency is the fitted concentration of half-maximal effect. A digest of the protocol:
(§1)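 Eight- or eleven-point concentration series, 48 h treatment at 37 degrees C in growth media; readout CellTiter-Glo luminescence. Potency and efficacy were taken from the concentration-response curves.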

A short description of assay [4]: qHTS of pediatric cancer cell lines to identify multiple opportunities for drug repurposing: Primary screen for SJ-GBM2 cells (AID 1347091). Note: potency is the fitted concentration of half-maximal effect. A digest of the protocol:
as §1

Assay [5] can be described thus: qHTS of pediatric cancer cell lines to identify multiple opportunities for drug repurposing: Primary screen for A673 cells (AID 1347092). Note: nearly all actives have a fitted effect of over 45% in size. A digest of the protocol: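 A673 cells (500-1,000 cells/well in growth media) were pre-incubated 5 h at 37 degrees C, then exposed to compounds for 48 h. Viability was read as CellTiter-Glo luminescence; concentration-response curves came directly from the primary screen.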

SMILES strings stand for the structures. Inconclusive results are not listed. Activity calls are given as the source filed them. Calls come from the whole dose curve; as a rule, active = well fitted curve in the direction sought with a large enough effect; inconclusive = small, poorly fitted or top-dose-only effect, or another doubt; inactive = no such curve, though single readings can be large; an effect the other way counts as inactive or inconclusive. Where a SMILES comes first, the peptide text is derived from it. [ ]: non-standard residue; d: D form. pGlu = O=C1CC[C@@H](C(=O)O)N1

Take `O=C(O)c1ccccc1S`: the Potency entry in assay [1], in assay [2], in assay [3] and in assay [4] was “inactive” each time.

As to `CCCN(CCC)C(=O)C(CCC(=O)OCCCN1CCN(CCOC(=O)Cc2c(C)n(C(=O)c3ccc(Cl)cc3)c3ccc(OC)cc23)CC1)NC(=O)c1ccccc1` (stereo unspecified), the Potency result in assay [1], in assay [2] and in assay [3] was “inactive” in each case. The Potency in assay [4] is 18.8 µM (active).

`CCC(=O)Oc1ccc2c(c1)CC[C@@H]1[C@@H]2CC[C@@]2(C)[C@H]1C[C@@H](OC(=O)CC)[C@@H]2OC(=O)CC`: the Potency result in assay [1], in assay [2], in assay [3] and in assay [4] was “inactive” each time.

`O=C1CC2(CCCC2)CC(=O)N1`: the Potency entry in assay [1], in assay [2], in assay [3] and in assay [4] was “inactive” each time.

On to `CCCCC/C=C\C/C=C\CCCCCCCC(=O)NC(C)c1ccccc1` (stereo unspecified), for which the Potency entry in assay [1], in assay [2], in assay [3] and in assay [4] was “inactive” each time.

`O=[N+]([O-])c1ccc(O)c2ncccc12`: the Potency in assay [1] is 6.31 µM (active); in assay [2] it was 13.3 µM (active); in assay [3], 2.66 µM (active); in assay [4] it was 2.66 µM (active).

For the compound `CC(C)(C)c1ccc(C(=O)CCCCl)cc1`, the Potency entry in assay [1], in assay [2], in assay [3] and in assay [4] was “inactive” in each case.

Consider `CN1C(=O)CC(C)(c2ccccc2)C1=O` (stereo unspecified), for which the Potency entry in assay [1], in assay [2], in assay [3] and in assay [4] was “inactive” each time.

For the compound `COc1cc2nc(Cl)nc(N)c2cc1OC`, the Potency result in assay [1], in assay [2], in assay [3] and in assay [4] was “inactive” each time.

Consider `CC1(C)O[C@@H]2C[C@H]3[C@@H]4C[C@H](F)C5=CC(=O)C=C[C@]5(C)[C@@]4(F)[C@@H](O)C[C@]3(C)[C@]2(C(=O)CO)O1`, for which the Potency result in assay [1], in assay [2], in assay [3], in assay [4] and in assay [5] was “inactive” each time.

As for `CN=C(N)NC(=O)Nc1c(C)cccc1C`, the Potency entry in assay [1], in assay [2], in assay [3], in assay [4] and in assay [5] was “inactive” in each case.

With `C/C(=N\O)[C@@H](C)NCC(C)(C)CN[C@H](C)/C(C)=N/O`, the Potency result in assay [1], in assay [2], in assay [3], in assay [4] and in assay [5] was “inactive” each time.

Consider `COc1cc(S(N)(=O)=O)cc(C(=O)O)c1OC`, for which the Potency result in assay [1], in assay [2], in assay [3], in assay [4] and in assay [5] was “inactive” throughout.

Consider `CN(C)CCN(Cc1ccsc1)c1ccccn1`, for which the Potency entry in assay [1], in assay [2], in assay [3], in assay [4] and in assay [5] was “inactive” in each case.

`CCOc1c(N2CCOCC2)cnn(C)c1=O`: the Potency entry in assay [1], in assay [2], in assay [3], in assay [4] and in assay [5] was “inactive” each time.

Regarding `Nc1ccc(C(=O)N2CC3CC(CN(Cc4ccccc4)C3)C2)cc1`, the Potency entry in assay [1], in assay [2], in assay [3], in assay [4] and in assay [5] was “inactive” in each case.

In the case of `Cc1cc(CCCOc2c(C)cc(-c3noc(C(F)(F)F)n3)cc2C)on1`, the Potency result in assay [1], in assay [2], in assay [3], in assay [4] and in assay [5] was “inactive” throughout.

Take `O=C(CCCCCCCCC#CI)Oc1ccccc1`: the Potency entry in assay [1], in assay [2], in assay [3], in assay [4] and in assay [5] was “inactive” in each case.

As for `CC(=O)/C=C/C=C1/C2CCC(C2)C1(C)C` (stereo unspecified), the Potency result in assay [1], in assay [2], in assay [3], in assay [4] and in assay [5] was “inactive” in each case.

Consider `CO[C@]1(NC(=O)CSC(F)F)C(=O)N2C(C(=O)O)=C(CSc3nnnn3CCO)CO[C@H]21`, for which the Potency result in assay [1], in assay [2], in assay [3], in assay [4] and in assay [5] was “inactive” in each case.

As for `CC(=O)OCC(=O)Nc1cc(C#N)cc(NC(=O)COC(C)=O)c1Cl`, the Potency result in assay [1], in assay [2], in assay [3], in assay [4] and in assay [5] was “inactive” in each case.

For `CCNC(=O)[C@@H]1CCCN1C(=O)[C@H](CCCN=C(N)N)NC(=O)[C@H](CC(C)C)NC(=O)CNC(=O)[C@H](Cc1ccc(O)cc1)NC(=O)[C@H](CO)NC(=O)[C@H](Cc1c[nH]c2ccccc12)NC(=O)[C@H](Cc1cnc[nH]1)NC(=O)[C@@H]1CCC(=O)N1` ([pGlu]HWSYGLRP-NHEt), the Potency entry in assay [1], in assay [2], in assay [3], in assay [4] and in assay [5] was “inactive” each time.

With `CCS(=O)(=O)c1ccc(OC)c(C(=O)OC)c1`, the Potency result in assay [1], in assay [2], in assay [3], in assay [4] and in assay [5] was “inactive” in each case.

On to `CCCC(=O)Nc1ccc(O)c(C(C)=O)c1`, for which the Potency entry in assay [1], in assay [2], in assay [3], in assay [4] and in assay [5] was “inactive” in each case.

As for `Cc1sccc1Br`, the Potency result in assay [1], in assay [2], in assay [3], in assay [4] and in assay [5] was “inactive” throughout.

For `CC(C)(C)NCC(O)COc1ccccc1OCC1CCCO1` (stereo unspecified), the Potency entry in assay [1], in assay [2], in assay [3], in assay [4] and in assay [5] was “inactive” throughout.

Regarding `N#Cc1cc(NC(=O)C(=O)O)c(Cl)c(NC(=O)C(=O)O)c1`, the Potency entry in assay [1], in assay [2], in assay [3], in assay [4] and in assay [5] was “inactive” in each case.

With `O=C(O)CCCC[C@@H]1SC[C@@H]2NC(=O)N[C@@H]21`, the Potency result in assay [1], in assay [2], in assay [3], in assay [4] and in assay [5] was “inactive” each time.

As to `Cc1nc2n(c(=O)c1CCN1CCC(C(=O)c3ccc(F)cc3)CC1)CCS2`, the Potency entry in assay [1], in assay [2], in assay [3], in assay [4] and in assay [5] was “inactive” in each case.

`CC(C)C[C@H](NC(=O)CNC(=O)[C@H](Cc1ccc(O)cc1)NC(=O)[C@H](CO)NC(=O)[C@H](Cc1c[nH]c2ccccc12)NC(=O)[C@H](Cc1cnc[nH]1)NC(=O)[C@@H]1CCC(=O)N1)C(=O)N[C@@H](CCCN=C(N)N)C(=O)N1CCC[C@H]1C(=O)NCC(N)=O` (stereo in doubt): the Potency entry in assay [1], in assay [2], in assay [3], in assay [4] and in assay [5] was “inactive” in each case.

`C[N+](C)(CCOc1ccccc1)Cc1cccs1`: the Potency result in assay [1], in assay [2], in assay [3], in assay [4] and in assay [5] was “inactive” each time.

`O=[N+]([O-])c1nccn1CO[C@@H](CO)[C@H](O)CO`: the Potency entry in assay [1], in assay [2], in assay [3], in assay [4] and in assay [5] was “inactive” each time.

On to `COC(=O)c1cc(Cl)ccc1OC`, for which the Potency result in assay [1], in assay [2], in assay [3], in assay [4] and in assay [5] was “inactive” in each case.

On to `CC(C)(Oc1ccc(Cl)cc1)C(=O)OCCCOC(=O)C(C)(C)Oc1ccc(Cl)cc1`, for which the Potency result in assay [1], in assay [2], in assay [3], in assay [4] and in assay [5] was “inactive” each time.

Regarding `COc1c(N2C[C@@H]3CCCN[C@@H]3C2)c(F)cc2c(=O)c(C(=O)O)cn(C3CC3)c12`, the Potency entry in assay [1], in assay [2], in assay [3], in assay [4] and in assay [5] was “inactive” in each case.

With `Brc1ccccc1-c1ccccc1`, the Potency entry in assay [1], in assay [2], in assay [3], in assay [4] and in assay [5] was “inactive” in each case.

Take `COCCOCC(OC)OC`: the Potency entry in assay [1], in assay [2], in assay [3], in assay [4] and in assay [5] was “inactive” each time.

As to `CCCCC(CC)COC(=O)c1ccccc1C(=O)O` (stereo unspecified), the Potency result in assay [1], in assay [2], in assay [3], in assay [4] and in assay [5] was “inactive” each time.

For `CN(C)[C@@H]1C(=O)C(C(N)=O)=C(O)[C@@]2(O)C(=O)C3=C(O)c4c(O)cccc4C[C@H]3C[C@@H]12`, the Potency entry in assay [1], in assay [2], in assay [3], in assay [4] and in assay [5] was “inactive” in each case.

With `COc1cc(C(=O)NC2CCCNC2)cc(OC)c1OC` (stereo unspecified), the Potency result in assay [1], in assay [2], in assay [3], in assay [4] and in assay [5] was “inactive” throughout.

With `C[C@@H]1CCC[C@H](C)N1CCCC(O)(c1ccccc1)c1ccccn1` (stereo partly specified), the Potency entry in assay [1], in assay [2], in assay [3], in assay [4] and in assay [5] was “inactive” throughout.

Consider `CCN1CCCC1CN` (stereo unspecified), for which the Potency result in assay [1], in assay [2], in assay [3], in assay [4] and in assay [5] was “inactive” throughout.

For `CC(=O)OC[C@H]1O[C@@H](OC(C)=O)[C@H](OC(C)=O)[C@@H]1OC(C)=O`, the Potency result in assay [1], in assay [2], in assay [3], in assay [4] and in assay [5] was “inactive” throughout.

`C[C@H]1C[C@@H]2[C@H]([C@@H](O)C[C@@]3(C)[C@H]2CC[C@]3(O)C(=O)CO)[C@@]2(C)C=CC(=O)C=C12`: the Potency result in assay [1], in assay [2], in assay [3], in assay [4] and in assay [5] was “inactive” throughout.

As to `CCNC(=O)NCCCOc1cccc(CN2CCCCC2)c1`, the Potency result in assay [1], in assay [2], in assay [3], in assay [4] and in assay [5] was “inactive” each time.

On to `COC(=O)c1cc(Cl)c(NC(C)=O)cc1OC`, for which the Potency result in assay [1], in assay [2], in assay [3], in assay [4] and in assay [5] was “inactive” each time.

As for `COc1ccc(CCC(C)=O)cc1`, the Potency result in assay [1], in assay [2], in assay [3], in assay [4] and in assay [5] was “inactive” in each case.

Turning to `CCN(CC)CC(=O)OCC(=O)[C@@]1(O)CC[C@H]2[C@@H]3CCC4=CC(=O)CC[C@]4(C)[C@H]3[C@@H](O)C[C@@]21C`, the Potency entry in assay [1], in assay [2], in assay [3], in assay [4] and in assay [5] was “inactive” throughout.

For the compound `CC(C)C(=O)OCc1cccc(OC(=O)[C@@H]2N3C(=O)[C@@H](NC(=O)Cc4ccccc4)[C@H]3SC2(C)C)c1`, the Potency result in assay [1], in assay [2], in assay [3], in assay [4] and in assay [5] was “inactive” each time.
